# Compound activity (PubChem)
# KB-V1 MDR tox: qHTS assay for MDR1-selective chemotherapeutics: Primary screen using the drug-selected MDR subline cells KB-V1; 400,000 compounds, 3.4% hits; KB-V1 MDR cells viability, CellTiter-Glo, 72 h; AID 1347076, 2019; Potency, µM (top dose mostly 46.1 µM), most hits filed as cytotoxic; further: on the % scale 0 is the no-effect control and ±100 the full control effect; nearly all actives have a fitted effect of over 60% in size
#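 KB-V1, DMEM (no phenol red) + 10% FBS; cpd pin-transferred, titration series; 72 h, 37 degrees C; CellTiter-Glo, luminescence. Data normalized, curve-fit.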
# KB-3-1 tox: qHTS assay for MDR1-selective chemotherapeutics: Primary screen using the parental adenocarcinoma cell KB-3-1. KB-3-1 viability, CellTiter-Glo ATP luminescence, 72 h. 400,000 compounds, 1.4% hits. Potency, µM (series often up to 46.1 µM), usual class: cytotoxic; further: on the % scale 0 is the no-effect control and ±100 the full control effect; nearly all actives have a fitted effect of over 60% in size
#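 Cells are dispensed, compounds pinned in, plates held at 37 °C for 72 h, then CellTiter-Glo is added and luminescence read after 10 minutes. Cell line: parental KB-3-1 in phenol-red-free DMEM, 10% FBS.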
# MCF10A rereplic: A quantitative high throughput screen for small molecules that induce DNA re-replication in MCF 10a normal breast cells. MCF 10A DNA re-replication, Hoechst nuclear intensity, 48 h. Potency, µM (series often up to 46.1 µM), inactives show at the top dose activity, positive = re-replication, most hits filed as activators. 350,000 compounds, 2.9% hits; further: % of control where 0% means no effect; nearly all actives have a fitted effect of over 50% in size
# HT1080-NT tox: qHTS for induction of synthetic lethality in tumor cells producing 2HG: qHTS for the HT-1080-NT fibrosarcoma cell line. 360,000 compounds, 1.6% hits. HT-1080-NT fibrosarcoma viability, CellTiter-Glo ATP luminescence, 48 h. AID 686970, 2013. Potency, µM (titrated, usually from 46.1 µM), for inactives: at the highest dose activity, negative = less viability, usual class: cytotoxic;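 further: NT is the 2HG producing partner of a matched IDH1 knockdown line; 0% = DMSO-treated cells and -100% = media-only wells without cells; nearly all actives have a fitted effect of over 55% in size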
#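 Viability of the 2HG-overproducing fibrosarcoma line after 48 hours of compound exposure at 37 degrees C was determined by luminescence with CellTiter-Glo, and concentration-effect curves were then fitted and categorized.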
# SW480 rereplic: A quantitative high throughput screen for small molecules that induce DNA re-replication in SW480 colon adenocarcinoma cells | SW480 DNA re-replication, Hoechst DNA content imaging, 48 h | Potency, µM (highest dose often 46.1 µM), without a hit: top-dose re-replication activation, most hits filed as activators | 340,000 compounds, 1.8% hits; further: % of control where 0% means no effect; nearly all actives have a fitted effect of over 55% in size
#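 Quantitative HTS format with DMSO vehicle controls; 48 hr drug incubation at 37 C, then 40 min Hoechst staining and scanning imager measurement at 405 nm excitation.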
# HT1080 IDH1KD tx: qHTS for induction of synthetic lethality in tumor cells producing 2HG: qHTS for the HT-1080-IDH1KD cell line; AID 686971, 2013; Potency, µM (doses to about 46.1 µM), without a hit: at the highest dose activity, negative = toxicity, actives largely listed as cytotoxic; 360,000 compounds, 2% hits; HT-1080 IDH1 knockdown viability, ATP luminescence, 48 h;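 further: 0% = DMSO wells and -100% = cell-free medium wells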
#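 CellTiter-Glo luminescence after 48 h compound exposure at 37 degrees C of IDH1-knockdown HT-1080 cells in 5% FBS RPMI. %Activity scaled between DMSO wells and cell-free media wells, with curves fitted and assigned curve classes.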
# * hit, by the source's call; i = inactive; ? = inconclusive; . = not tested or not shown; [ ] = dose if it differs, or a comment. Shown are actives, neighbours in structure and some others; about 8% of the full set was active somewhere. The call rests on the fitted dose curve; in most records, active means well fitted curve in the direction sought with a large enough effect; inconclusive means small, poorly fitted or top-dose-only effect, or another doubt; inactive means no such curve, though single readings can be large; an effect the other way counts as inactive or inconclusive. Potency means the concentration at half of the fitted maximal effect.
SMILES,KB-V1 MDR tox,KB-3-1 tox,MCF10A rereplic,HT1080-NT tox,SW480 rereplic,HT1080 IDH1KD tx
CCN(CC(O)Cn1c2ccccc2c2ccccc21)S(=O)(=O)c1ccc(F)cc1 (stereo not drawn),12µM*,?,66%,?,?,?
CCOc1ccccc1NC(=O)CSc1nc2cc(OC)c(OC)cc2c2nc(CCn3c(C)nc4ccccc43)nn12,i,i,.,.,.,.
COC(=O)Cc1cc(=O)[nH]c(/N=C(\N)Nc2cccc(C)c2)n1,i,i,-3%,21%,-2%,18%
O=C(Nc1ccc2ccccc2c1)Nc1nnc(-c2ccccc2)s1,i,i,.,.,.,.
Cc1ccc(-c2cc(C(=O)N3CCN(S(=O)(=O)c4ccc(Br)cc4)CC3)[nH]n2)cc1C,i,i,.,.,.,.
O=C1CC(c2ccccc2)CC2=C1C=Nc1ccccc1N2 (stereo not drawn),?,?,18µM*,?,15µM*,?
COc1ccc(CN=C2NN=C(c3ccc(Cl)cc3)CS2)cc1,i,i,-8%,18%,-1%,24%
Oc1ccc(/C=C/c2ccc3ccccc3n2)cc1,i,?,?,-21%,18µM*,-21%
COc1cccc(C(=O)N/N=C(/c2ccccc2)c2ccccn2)c1,i,?,?,?,?,0.89µM*
Cc1oc(C(C)(C)C)cc1C(=O)Nc1ccc2c(c1)OCCO2,21µM*,i,6%,-9%,-14%,-17%
Cc1nnc2n1N=C(c1ccc(F)cc1F)CS2,i,i,0%,8%,-1%,-1%
CCOC(=O)c1c(C)[nH]c(C2=NNC(=Nc3ccccc3OC)SC2)c1C,?,18µM*,12%,?,?,?
CSc1cccc(NC(=O)NCc2cccc(CNC(=O)Nc3cccc(SC)c3)c2)c1,i,?,7.3µM*,23µM*,11%,?
O=C(Cc1ccccc1)Nc1cc(Cl)ccc1Sc1ccccc1,18µM*,i,-2%,6%,-32%,26%
CCOc1ccc(NC(=O)CC(c2ccccc2)c2ccc(F)cc2)cc1 (stereo not drawn),18µM*,i,-1%,-2%,-19%,1%
Cc1sc2nc(C(C)C)nc(SCC(=O)N3c4ccccc4CC3C)c2c1C (stereo not drawn),18µM*,i,?,8%,-3%,17%
CCOc1cc(/C=C2\COc3ccccc3C2=O)cc(Br)c1OCC(=O)N(C)C,?,?,?,18µM*,?,13µM*
CCOc1ccc(OCC)c(NC(=O)c2cnn(-c3ccc(F)cc3)c2-n2cccc2)c1,i,i,.,.,.,.
Cc1nc2ccccn2c1-c1csc(Nc2cccc(C(=O)O)c2)n1,i,i,6%,-17%,2%,-12%
CCCc1nnc(NC(=O)c2ccc(S(=O)(=O)N(C)c3ccccc3OC)cc2)s1,15µM*,i,?,-6%,4%,-5%
Cc1ccc(C(=O)NNC(=O)C2CCN(C(=O)OC(C)(C)C)CC2)cc1,i,i,-2%,1%,-12%,-8%
Cc1ccc(NC(=S)NN(C)c2cc(C)nc(C)n2)cc1,18µM*,i,2%,9%,-2%,8%
COc1ccc2cc(CN(CC3CCCO3)C(=O)Nc3ccccc3OC)c(=O)[nH]c2c1 (stereo not drawn),12µM*,5.2µM*,18µM*,2.6µM*,15µM*,2.3µM*
CCN(CC)S(=O)(=O)c1cccc(-c2nnc(SC(C)C(=O)NCCC3=CCCCC3)o2)c1 (stereo not drawn),10µM*,?,6%,-1%,-2%,-10%
COc1ccc(NC(=O)CCS(=O)(=O)c2ccccc2Cl)cc1S(=O)(=O)Nc1ccc(Cl)cc1,?,i,16µM*,?,?,?
SMILES,KB-V1 MDR tox,KB-3-1 tox,MCF10A rereplic,HT1080-NT tox,SW480 rereplic,HT1080 IDH1KD tx
CN(Cc1cccc(C(F)(F)F)c1)Cc1nc(-c2cnccn2)no1,i,i,-17%,-10%,-6%,1%
CCCCN(C=O)c1c(CC)nc2ccc(C(=O)NCCN(C)C)cn12,i,i,.,12%,.,12%
COc1ccccc1-n1c(CNC(=O)c2ccc(S(=O)(=O)N3CCCCC3)cc2)n[nH]c1=S,i,i,1%,0%,-3%,8%
COc1ccc(CN(CCC(c2ccccc2)c2ccc(OC(C)C)cc2)C(=O)CCl)cc1OC (stereo not drawn),8.2µM*,10µM*,4.6µM*,1.5µM*,3.7µM*,1.6µM*
Nc1ccc2c(c1)C(=O)c1ccccc1-2,i,i,1%,15%,?,15%
O=C(CCC1N=C2c3ccccc3N=C(SCc3ccccc3F)N2C1=O)NCc1ccc(F)cc1 (stereo not drawn),i,i,.,.,.,.
COc1cccc(NC(=O)CSc2nc3ccccc3c(=O)n2CCCC(=O)N2CCCC2)c1,2.6µM*,i,?,-12%,7%,-11%
CC(C)N(C)c1ncnc2c1ncn2[C@H]1CN(Cc2ccc(-c3ccccc3)cc2)C[C@@H](CO)O1,i,i,.,23µM*,.,?
CCOc1ccc(-c2cc(C(=O)N/N=C/c3cccnc3)c3ccccc3n2)cc1,?,8.2µM*,2.9µM*,?,7.3µM*,?
O=C(NNC(=S)Nc1ccc(Br)cc1)c1ccc(N2CCOCC2)c([N+](=O)[O-])c1,i,i,?,-5%,9%,-3%
CN(CCC#N)C(=O)COC(=O)c1c2c(nc3ccccc13)/C(=C/c1ccco1)CC2,?,i,?,12%,12µM*,14%
O=C(N/N=C/c1ccc2ncccc2c1)c1cc(-c2cccs2)nc2ccccc12,?,?,5.8µM*,27%,12%,0%
O=C(Cc1cccc(F)c1)NO,.,.,.,17%,.,23%
CC(C)(O)C#Cc1ccc(C(=O)N2CCN(c3ccc([N+](=O)[O-])cc3)CC2)cc1,i,i,10%,-6%,-3%,-12%
